In PubChem BioAssay AID887 (National Center for Advancing Translational Sciences (NCATS), 2007):
Several values for one entry are separate records, joined by “and”; a condition that tells them apart may be missing. Equal entries are not always repeated. The whole screen tested about 74,000 compounds, of which about 1,100 (1.5%) were called active. Another 5% or so got no clear call; they are omitted. Calls come from the whole dose curve; as a rule, active = well fitted inhibition curve with a large enough effect; inconclusive = small, poorly fitted or top-dose-only effect; inactive = no such curve, though single readings can be large or run the other way. This excerpt belongs to a sample that is enriched for actives.

Target: Polyunsaturated fatty acid lipoxygenase ALOX15 (Homo sapiens) (UniProt P16050)
Sequence (P16050 whole entry, looked up): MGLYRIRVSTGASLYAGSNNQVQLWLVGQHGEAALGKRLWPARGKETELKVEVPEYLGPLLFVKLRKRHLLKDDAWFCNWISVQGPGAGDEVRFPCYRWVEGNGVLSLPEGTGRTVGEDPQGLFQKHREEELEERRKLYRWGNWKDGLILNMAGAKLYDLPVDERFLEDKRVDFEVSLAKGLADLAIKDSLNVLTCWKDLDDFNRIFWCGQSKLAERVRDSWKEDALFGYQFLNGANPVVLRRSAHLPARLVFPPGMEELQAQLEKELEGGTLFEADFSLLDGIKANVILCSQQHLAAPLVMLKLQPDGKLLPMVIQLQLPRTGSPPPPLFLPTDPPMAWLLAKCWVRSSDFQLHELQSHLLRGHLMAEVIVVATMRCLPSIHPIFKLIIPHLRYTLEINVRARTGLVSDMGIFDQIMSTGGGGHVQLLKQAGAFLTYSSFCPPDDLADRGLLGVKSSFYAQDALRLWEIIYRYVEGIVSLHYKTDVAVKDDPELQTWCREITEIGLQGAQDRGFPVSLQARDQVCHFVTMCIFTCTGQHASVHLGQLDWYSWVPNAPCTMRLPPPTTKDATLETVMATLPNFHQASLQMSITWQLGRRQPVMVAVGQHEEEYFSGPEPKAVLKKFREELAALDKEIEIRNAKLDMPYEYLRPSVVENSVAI
Experiment: qHTS Assay for Inhibitors of 15-hLO (15-human lipoxygenase); note: nearly all actives have a fitted effect of over 55% in size
Details: purified 15hLO-1, xylenol orange hydroperoxide absorbance; series mostly up to 57.1 µM
How it was run: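 Hydroperoxide formed from arachidonic acid (50 uM) by purified human 15hLO-1 (40 nM) oxidizes ferrous iron, and the ferric-xylenol orange complex is read at 573 versus 405 nm. Compounds were preincubated 15 min; reaction ran 6 min at room temperature.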
% is set by controls: 0 for no effect and ±100 for the full control effect; potency is the fitted concentration of half-maximal effect.

Potency, active:
COc1ccccc1C(=O)n1nc(-c2ccccc2)nc1N 12.6 µM
Oc1c(Cl)cc(Cl)c(Cl)c1Cc1c(O)c(Cl)cc(Cl)c1Cl 5.01 µM
COc1ccc2[nH]c(=O)c(CN(Cc3nnnn3CCc3ccccc3)CC3CCCO3)cc2c1 (configuration not stated) 1.26 µM
CCC(C(=O)NC1CCCC1)N(C(=O)c1snc(C(N)=O)c1N)c1ccc2c(c1)OCCO2 (configuration not stated) 25.1 µM
Oc1cc(O)c2c(c1)OC(c1ccc(O)c(O)c1)C(O)C2 (configuration not stated) 12.6 µM
CCC1=C/C(=C\c2ccc3c(c2)OCO3)C(=O)S1 25.1 µM
O=C(NCc1ccccn1)c1ccc2nc(-c3ccco3)c(-c3ccco3)nc2c1 3.16 µM
CC(C)c1ccc2c(c1)c(SC(C)(C)C)c(CC(C)(C)C(=O)O)n2Cc1ccc(Cl)cc1 12.6 µM
O=C(Nc1cc(N2CCOCC2)ncn1)NC1(C(F)(F)F)Oc2ccc(Cl)cc2O1 (configuration not stated) 5.01 µM
N#Cc1c(N)sc2c1CCN(C(=O)OCc1ccccc1)C2 15.8 µM
O=c1cc(-c2ccc(O)c(O)c2)oc2cccc(O)c12 0.398 µM

Activity change, negative = inhibition, inactive:
COc1ccc2[nH]cc(CCNc3ncnc4ccc(-c5ccc(C(=O)N(C)C)cc5)cc34)c2c1
O=C(O)C(O)[C@@](O)(Cc1ccc(O)cc1)C(=O)O (some centres not stated)
CCOC(=O)CSC1=C(C#N)C(c2sccc2C)CC(=O)N1 (configuration not stated)
CC1=C(/C=C/C(C)=C/C=C/C(C)=C/C=C/C=C(C)/C=C/C=C(C)/C=C/C2=C(C)CCCC2(C)C)C(C)(C)CCC1
CC(C)NC(=O)N1CCC2(CC1)CCN(C(=O)c1cccn1C)CC2
CO[C@H]1COC(=O)[C@H](Cc2ccccc2)NC(=O)C/C=C\[C@@H](C)[C@H](OC)COC(=O)C/C=C\[C@@H]1C 10.5% [at 11.4 µM]
C/C(O)=C\c1nc(=O)c2c(C)cc(C)nc2n1-c1ccccc1
CCOC(=O)CSC1=C(C#N)C(c2ccco2)C(C(=O)OCc2ccccc2)=C(C)N1 (configuration not stated)
Cc1cccc(-c2cc(=O)c3cc(C)ccc3o2)c1
COc1ccc(CC(=O)Nc2ccc(-c3nnc(-c4ccccc4)o3)cc2)cc1
Cc1csc(-c2nc3ccccc3n2C)n1 -12.9% [at 25.6 µM]
COCCCNC(=O)c1c(F)c(F)c(F)c(F)c1F
CN(C(=O)CN(CCO)CC(=O)N(C)C(C)(C)Cc1ccccc1)C(C)(C)Cc1ccccc1
Nc1nc2c(nc(Cl)n2C2OC(CO)C(O)C2O)c(=O)[nH]1 (configuration not stated)
COc1ccc(OCc2ccc(-c3nc4ccccc4c(=O)n3N)o2)cc1
CN1CCC(CNC(=O)c2ccc(-n3c(=O)c(=O)[nH]c4ccccc43)cc2)CC1
COC(=O)Cc1csc(Nc2c(C)n(C)n(-c3ccccc3)c2=O)n1
Oc1ccc2c(c1)OCC1c3cc4c(cc3OC21)OCO4 (configuration not stated)
Nc1nc2[nH]c(=O)c(=O)[nH]c2c(=O)[nH]1
CC(C)[C@@H](OCc1ccccc1)[C@H](C)/C=N\OC[C@@H](C)[C@H](OCc1ccccc1)C(C)C -0.92% [at 11.4 µM]
CC1(C)SC2C(NC(=O)COc3ccccc3)C(=O)N2C1C(=O)O (configuration not stated)
O=C(NCCc1ccc2c(c1)OCCO2)c1cc2ccccc2o1
CC(C)Cn1c(CCC(=O)O)ccc1-c1cccs1
COc1ccc(/C=C/NC(=O)c2ccc(OC)cc2)cc1 -5.84% [at 11.4 µM]
O=C(Nn1cnc2ccccc2c1=O)c1ccc(F)cc1Cl
COc1cccc([C@H](O)Cn2cc(-c3ccc(CON=C(C)C)cc3)nn2)c1 15.5% [at 11.4 µM]
COc1ccc(-c2nnc(SC(C)C#N)o2)cc1 (configuration not stated)
CS(=O)(=O)N1CCC2(CC1)CN(Cc1ccccc1)C2
O=C1OC(C(O)CO)C(O)=C1O (configuration not stated)
CC1(C)OC2CC3C4CCC5=CC(=O)CCC5(C)C4(F)C(O)CC3(C)[C@]2(C(=O)CCl)O1 (some centres not stated)
COc1c(C)cccc1C(=O)Nc1cc(Cl)ccc1N1CCOCC1
Cc1c(NC(=O)c2cccnc2)c(=O)n(-c2ccccc2)n1C
c1ccc(Oc2ccccc2)cc1
c1cnn(-c2cc(N3CCOCC3)ncn2)c1
CCc1ccc2oc(-c3ccc(N)cc3)nc2c1
COC(=O)c1ccc2c(=O)n(CC3CCCO3)c(=S)[nH]c2c1 (configuration not stated)
CC(=O)OCC(=O)C1CCC2C3CCC4=CC(=O)CC[C@@]4(C)C3CC[C@]12C (some centres not stated)
Nc1ncnc2c1ncn2C1CC(O)C(CO)O1 (configuration not stated)
Nc1ncn(C2OC(CO)C(O)C2O)c(=O)n1 (configuration not stated)
COC1C[C@@H](O[C@@H]2C(C)C(=O)OC(C)C(C)C(O)C(C)C(=O)[C@@]3(CO3)CC(C)C(OC3OC(C)CC(N(C)C)C3O)C2C)OC(C)[C@@H]1O (some centres not stated)
CC1O[C@@H](Oc2c(-c3ccc(O)c(O)c3)oc3cc(O)cc(O)c3c2=O)C(O)C(O)C1O (some centres not stated)
CC1CCCCN1CCCNC(=O)c1ccc(-n2c(=O)c(=O)[nH]c3ccccc32)cc1 (configuration not stated)
COc1cc(OC)c2c(c1Cl)OC1(C2=O)C(O)=CC(=O)CC1C (configuration not stated)
COC(=O)C1=C(C)Nc2ncnn2C1c1ccco1 (configuration not stated)
O=C(c1ccco1)N1CCC2(CC1)CCN(c1ncccn1)CC2
COc1c2c(cc3occ(-c4ccc5c(c4)OCO5)c(=O)c13)OC(C)(C)C=C2
COc1ccc(Oc2ncc3nc(C)c(=O)n(-c4ccccc4)c3n2)cc1
COC(=O)C1=C(C)N(Cc2ccccc2)C2=C3C(=O)N(c4ccccc4)C(=O)C3[C@@](O)(C(=O)OC)C(=O)N2C1c1ccccc1 (some centres not stated) 4.96% [at 11.4 µM] and 4.92% [at 11.4 µM]
Cc1ccc2oc(=O)ccc2c1
CC(C)OC(=O)C(C#N)c1nc2ccccc2nc1N1CCN(Cc2ccccc2)CC1 (configuration not stated)
CN1CC(=O)N=C1N
